Shiga toxin inh: Shiga toxin inhibition. Vero cells, Shiga toxin protein synthesis inhibition reporter. inhibition, % at 38.7 µM. 290,000 tested, 9.2% active. AID 2315; in the data active means inhibition mostly above about 28%, no sharp cut-off; inactive means mostly below about 43%; further: 0% is about no effect
NS1 function inh: blocks influenza NS1 protein function; AID 2326; Potency, µM (titrated, usually from 46.1 µM), without a hit: at the highest dose activity, positive = more growth; 270,000 tested, 0.4% active; calls by dose curve; further: potency means the concentration at half of the fitted maximal effect; actives are rising curves; nearly all actives have a fitted effect of over 50% in size
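In this qHTS, NS1 from influenza A is expressed in budding yeast, where it slows growth. Cells are switched from glucose to 2% galactose medium (pH 6.0, -URA), treated with compound, and growth recovery is read at OD600.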
Cycloheximide cs: counter-screen hit for Shiga toxin inhibitors, cycloheximide | AID 2314 | 300,000 tested, 12% active | max response, % | cell reporter, cycloheximide protein synthesis inhibition counterscreen; in the data active means max response mostly above about 13%, no sharp cut-off; inactive means mostly below about 14%; further: read at 38.3 µM for the half of the compounds with a filed dose; 0% is about no effect
Pf growth 96h: P. falciparum growth inhibition at 96 hours; P. falciparum luciferase reporter growth, 96 h; 320,000 tested, 6.9% active; Potency, µM (top dose mostly 28.7 µM), inactives show top-dose activity change, negative = inhibition, usual class: inhibitors; AID 504834; further: potency means the concentration at half of the fitted maximal effect; on the % scale 0 is the no-effect control and ±100 the full control effect
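Luminescence readout: decreased luciferase signal marks inhibited growth of reporter-expressing P. falciparum in infected red cells (2% hematocrit, 0.05% parasitemia final), exposed to compound two generations (96 h, 37 C, 5% CO2).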
Pf growth 48h: P. falciparum growth inhibition at 48 hours (one generation). P. falciparum luciferase growth in erythrocytes, 48 h. Potency, µM (top dose mostly 28.7 µM), without a hit: at the highest dose activity change, negative = inhibition, hits mostly inhibitors. 310,000 tested, 5.9% active; further: potency means the concentration at half of the fitted maximal effect; on the % scale 0 is the no-effect control and ±100 the full control effect
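Luciferase-expressing P. falciparum in infected erythrocytes (2% hematocrit, 0.1% parasitemia final) in RPMI 1640/0.5% Albumax were exposed to compound for 48 hours at 37 C, 5% CO2; growth read as luminescence.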
FBPA Giardia inh: inhibitors of Giardia lamblia fructose-1,6-bisphosphate aldolase; A8B2U2; purified Giardia FBPA; Potency, µM (top dose mostly 59.6 µM), for the others: at the highest dose activity, negative = inhibition, hits mostly inhibitors; 290,000 tested, 0.71% active; further: potency means the concentration at half of the fitted maximal effect; on the % scale 0 is the no-effect control and ±100 the full control effect; nearly all actives have a fitted effect of over 55% in size
Target sequence (A8B2U2 whole entry, looked up): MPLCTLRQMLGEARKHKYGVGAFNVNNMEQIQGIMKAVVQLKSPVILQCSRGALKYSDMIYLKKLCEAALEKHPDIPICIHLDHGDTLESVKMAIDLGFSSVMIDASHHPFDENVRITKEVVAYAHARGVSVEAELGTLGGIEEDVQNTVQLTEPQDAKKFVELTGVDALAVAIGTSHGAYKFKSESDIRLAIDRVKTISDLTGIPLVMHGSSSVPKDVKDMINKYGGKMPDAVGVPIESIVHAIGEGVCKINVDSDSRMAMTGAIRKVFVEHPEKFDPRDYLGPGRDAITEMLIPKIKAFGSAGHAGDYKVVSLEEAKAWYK
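40 nM FBPA preincubated 10 min at RT with compound (up to 57.5 uM final), then substrate plus GAPDH/TPI/NAD/arsenate coupling and diaphorase/resazurin added. Fluorescence read after 20 min at RT, 525/598 nm.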
Numbers without * were called inactive; i = inactive; ? = inconclusive; nt = not tested or not shown; [ ] = remark or other dose. The list is not random: actives were taken first. Their share in the collection is about 21%. Unless noted, the call rests on the fitted dose curve; in most records, active means well fitted curve in the direction sought with a large enough effect; inconclusive means small, poorly fitted or top-dose-only effect, or another doubt; inactive means no such curve, though single readings can be large; an effect the other way counts as inactive or inconclusive.

SMILES	Shiga toxin inh	NS1 function inh	Cycloheximide cs	Pf growth 96h	Pf growth 48h	FBPA Giardia inh
COc1ccc([N+](=O)[O-])cc1NC(=O)CCS(=O)(=O)c1ccc(Br)cc1	2.3	0.6%	-2.2	58.9%	2.1%	6.8%
CC(=O)c1c(C)[nH]c(C(=O)Nc2ccc(Cl)c(S(=O)(=O)N(C)C)c2)c1C	108.9*	-0.4%	23.9*	?	?	-5.9%
CC(Sc1nccn1C)C(=O)Nc1ccc(Cl)cn1 (stereo not given)	nt	nt	nt	23.3%	7.5%	nt
Cc1nc(NC(=S)Nc2ccccc2)sc1C	127.2*	nt	42.8*	53.4%	199.3%	-6.1%
Nc1cccc2c1C(=O)N(CCOc1ccc(F)cc1)C2=O	139.8*	-5.0%	53.9*	56.4%	10.7%	10.6%
Cc1ccc(CNC(=O)CSc2nc3n[nH]c(C)c3c(=N)n2-c2cccc(C)c2)cc1	-5.7	17.3%	-2.4	9.28µM*	nt	4.4%
CCOC(=O)N1CCN(C(=O)c2ccc(OCC)c(OCC)c2)CC1	7.0	1.4%	-3.2	165.2%	-1.5%	0.9%
COc1ccc(/C=N/NC(=O)c2ccco2)cc1OCc1ccccc1	42.5*	-3.9%	19.2*	?	8.28µM*	4.1%
O=C(Nc1nnc(C2CC2)s1)c1cccs1	99.5*	-38.2%	51.0*	?	110.1%	nt
O=C1O/C(=C\c2ccccc2)c2ccccc21	44.9*	-0.4%	31.2*	?	21.0%	1.7%
CN(C)S(=O)(=O)c1ccc(C(=O)Oc2ccccc2)cc1	4.7	?	-2.1	nt	1.3%	1.0%
O=C(Nc1cccc(NC(=O)c2cccnc2)c1)c1cccnc1	-3.5	8.8%	-3.6	71.8%	7.9%	-1.6%
CC(=O)Nc1nc2ccccc2n1CCOc1ccccc1Cl	-3.7	4.3%	1.4	12.0%	3.7µM*	3.5%
NN1C(=O)c2cccc3c(C(=O)O)ccc(c23)C1=O	-3.6	5.9%	-1.1	20.2%	-8.0%	2.0%
Cc1cc(SCC(=O)Nc2cccc(S(=O)(=O)N3CCOCC3)c2)nc2ccccc12	-19.1	24.8%	-1.7	?	-29.9%	-4.2%
CCOc1ccccc1NC(C)C(=O)Nc1cc(C(F)(F)F)ccc1N1CCOCC1 (stereo not given)	-8.3	9.3%	-1.2	0.294µM*	0.586µM*	16.4%
CC(=O)N1CCOc2ccc(S(=O)(=O)N(C)c3cccc(C)c3)cc21	-8.1	6.7%	7.2	-24.4%	0.1%	nt
CNCC(=O)Nc1ccc(OC(F)(F)F)cc1	-7.2	nt	5.2	14.7%	-4.2%	2.8%
Cc1ccc(C2=NN(CC(=O)NCc3ccccn3)C(=O)CC2)cc1	-7.7	-4.7%	-2.1	-10.9%	9.8%	8.6%
N#CCCCS(=O)(=O)c1nnnn1C1CCCCC1	nt	nt	nt	nt	nt	4.1%
CC1OC(OC2CCC3(C)C(CCC4C3CC(O)C3(C)C(C5=CC(=O)OC5)CCC43O)C2)CC(O)C1OC1CC(O)C(OC2CC(O)C(OC3OC(CO)C(O)C(O)C3O)C(C)O2)C(C)O1 (stereo not given)	-15.2	nt	-7.4	?	-17.0%	-0.3%
COc1ccc(Oc2ncc3nc(-c4cc(F)cc(F)c4)c(=O)n(CCC#N)c3n2)cc1	nt	nt	nt	nt	nt	-9.7%
NC(=O)c1ccc(NCCCN2CCOCC2)c([N+](=O)[O-])c1	-17.3	0.7%	-2.6	-1.5%	7.5%	3.2%
Cc1cc(N2CCN(c3ccccc3F)CC2)nc2cc(O)ccc12	94.6*	-10.6%	25.0*	0.0%	10.4µM*	-1.9%
O=[N+]([O-])c1ccc(CSc2nc3ccccc3o2)cc1	121.1*	5.5%	35.6*	?	106.4%	0.5%
SMILES	Shiga toxin inh	NS1 function inh	Cycloheximide cs	Pf growth 96h	Pf growth 48h	FBPA Giardia inh
S=C(c1ccc2c(c1)OCO2)N1CCCCCC1	-12.0	-3.3%	-3.6	11.7µM*	nt	5.2%
O=c1c2ccccc2oc2ccc(NCCCn3ccnc3)cc12	54.4*	8.0%	32.5*	222.8%	176.4%	3.8%
Nc1ncc2c(n1)-c1cc(Cl)ccc1SC2	-8.7	11.1%	0.9	-43.8%	5.6%	1.3%
CCNc1ncc2nc(C)c(=O)n(CCc3ccccc3)c2n1	nt	nt	nt	nt	nt	-3.9%
Cc1noc(C)c1-c1nnc(-c2ccc(C(F)(F)F)cc2)o1	3.5	2.8%	4.6	76.3%	83.7%	2.2%
Cc1cc(SCc2ccc(Br)cc2)nc(=O)[nH]1	18.8	4.2%	39.9*	0.6%	33.4%	10.7%
CCOc1ccccc1C(=O)N[C@H](C(=O)Nc1ccc(OC)c(S(=O)(=O)N2CCOCC2)c1)C(C)C	-2.9	nt	-0.7	?	13.1µM*	-7.0%
COc1ccc(NS(=O)(=O)c2cccc(C(=O)NNC(=O)c3cncc(Br)c3)c2)cc1	nt	nt	nt	-3.2%	4.0%	nt
Cc1cc(C)n(CCNC(=O)CCc2nnc(CCc3ccccc3)o2)n1	-1.3	0.9%	-3.2	-27.5%	3.5%	0.7%
CCOC(=O)c1sc(N=Nc2c(O)[nH]c(=O)[nH]c2=O)c(C(=O)OCC)c1C	-3.2	29.4%	1.4	-5.8%	24.5%	-5.6%
CCc1ccc(C(=O)NC(=S)Nc2ccc3c(c2)OCCO3)cc1	71.8*	16.6%	41.3*	8.28µM*	182.5%	-10.4%
CN(C)c1ccc(C2(c3ccc(N(C)C)cc3)OC(=O)c3cc(N)ccc32)cc1	-7.0	8.5%	-4.2	-0.8%	-6.9%	12.4%
Cc1nc2cc(NC(=O)c3ccc([N+](=O)[O-])s3)ccc2s1	52.3*	-8.4%	34.3*	?	?	nt
CCOC(=O)C1=C(O)c2ccccc2C(=O)/C1=C\c1ccc(CC)cc1	58.5*	-39.9%	31.4*	?	3.29µM*	7.94µM*
COc1ccc(/C(=N/Nc2ncnc3ccccc23)C(=O)O)cc1	89.0*	-17.1%	47.3*	0.2%	?	?
Oc1ccc(N=Nc2ccc(Br)cc2)c(O)c1	84.3*	-51.4%	48.0*	1.85µM*	?	8.1%
C/C(=N\Nc1ccc([N+](=O)[O-])cc1[N+](=O)[O-])C(C)C(C)C (stereo not given)	9.6	nt	-3.2	?	-4.3%	1.9%
CC(CCc1nc2ccccc2s1)(c1ccc(O)cc1)c1ccc(O)cc1	nt	-30.5%	nt	nt	nt	nt
COc1cccc2c1cc1c(=O)n(CC(=O)NCCCN3CCN(C)CC3)nc(C)n12	-1.6	-8.8%	14.8	22.5%	-10.0%	nt
CCN(C(=O)CN1C(=O)NC(c2ccccc2)(c2ccc(C)c(C)c2)C1=O)C1CCS(=O)(=O)C1 (stereo not given)	nt	nt	nt	13.1µM*	?	nt
CC(=O)Oc1cc(OC(C)=O)c2c(c1)OC(c1ccc(OC(C)=O)c(OC(C)=O)c1)C(OC(C)=O)C2 (stereo not given)	nt	nt	nt	nt	nt	0.4%
CCC(NC(=O)/C(=C\c1ccc2c(c1)OCO2)NC(C)=O)C(=O)O (stereo not given)	-8.3	0.3%	4.5	139.8%	0.9%	3.7%
COC(=O)[C@@]1(Cc2ccc(F)cc2)[C@H]2c3cc(C(=O)N4CCCC4)n(CCc4ccccn4)c3C[C@H]2CN1C(=O)c1ccccc1	-14.0	-43.2%	-2.4	2.08µM*	3.29µM*	-1.1%
CCN(CC)c1ccc(C2NC(=O)NC(C)=C2C(=O)Nc2ccccc2)cc1 (stereo not given)	-4.9	-8.3%	-1.7	2.62µM*	nt	-2.8%
Cc1csc(NC(=O)c2cccnc2)n1	19.7	-16.8%	9.5	276.4%	87.6%	-4.8%
Cc1cccc(NC(=O)c2cc(NC(=O)c3ccco3)ccc2Cl)n1	21.2*	-57.2%	24.8	-3.8%	0.0%	5.6%
Cc1ccc(Oc2ccc(Oc3ccc(C)cc3)nn2)cc1	-15.0	-4.4%	-6.1	108.6%	90.0%	0.9%

Screening data: PubChem, National Center for Advancing Translational Sciences (NCATS)
